# Screening results from PubChem BioAssay.
# Shown are actives, neighbours in structure and some others; about 1.2% of the full set was active somewhere.
# GLA inh pH 4.5: blocks human alpha-galactosidase A at pH 4.5; P06280; purified enzyme, 4-MU-alpha-Gal fluorescence, pH 4.5; activity change, negative = inhibition, % at 105 µM; 230,000 tested, under 10 active; AID 1467
# PKM2 act: increases activity of human pyruvate kinase M2; Potency, µM (titrated, usually from 57.5 µM), hits mostly activators; hit rate 0.34% among 260,000; AID 1631; P14618; purified PKM2, Kinase-Glo ATP luminescence, activation; response scale: 0% is enzyme alone, no compound; note: nearly all actives have a fitted effect of over 55% in size
# Target sequence (P14618 whole entry, looked up): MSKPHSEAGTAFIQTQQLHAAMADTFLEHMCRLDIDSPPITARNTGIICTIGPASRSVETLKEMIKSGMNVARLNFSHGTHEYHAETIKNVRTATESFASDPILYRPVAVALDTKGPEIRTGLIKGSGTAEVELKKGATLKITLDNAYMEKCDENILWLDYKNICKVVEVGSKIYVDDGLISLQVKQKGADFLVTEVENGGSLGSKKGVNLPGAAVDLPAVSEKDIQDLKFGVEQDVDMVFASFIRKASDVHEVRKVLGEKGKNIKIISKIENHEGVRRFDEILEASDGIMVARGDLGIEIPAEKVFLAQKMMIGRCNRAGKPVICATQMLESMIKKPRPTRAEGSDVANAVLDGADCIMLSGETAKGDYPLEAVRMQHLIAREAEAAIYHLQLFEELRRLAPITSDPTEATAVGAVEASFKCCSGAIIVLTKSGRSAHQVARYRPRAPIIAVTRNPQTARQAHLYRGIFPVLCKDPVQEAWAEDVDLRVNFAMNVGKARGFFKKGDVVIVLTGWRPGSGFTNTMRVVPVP
#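 hPK-M2, >95% pure; 0.1 mM ADP / 0.5 mM PEP final; imidazole pH7.2 buffer w/ 7 mM MgCl2, 50 mM KCl; 1 h RT; Kinase-Glo lum. Intermediate enzyme activity for dual inhibitor/activator qHTS.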
# GLA spleen mod: inhibitors or activators of human alpha-galactosidase in spleen homogenate; Potency, µM (titrated, usually from 80 µM), usual class: inhibitors; P06280; hit rate 0.008% among 240,000; human spleen homogenate, 4MU-alpha-Gal fluorescence, 40 min
#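 Human spleen homogenate (1 ug) as enzyme source, 4-methylumbelliferyl-alpha-D-galactopyranoside 1 mM final, citrate/phosphate pH 5.0 with 0.01% Tween-20. Compounds 40 min at 37C, NaOH/glycine stop; fluorescence Ex 365/Em 440, Hill-fit AC50.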
# HTT aggregate: reduces HttQ103-GFP aggregates in PC12 cells; PC12 HttQ103-GFP aggregates, Acumen cytometry, 40 h; Potency, µM (titrated, usually from 46.1 µM), actives largely listed as inhibitors; hit rate 1.1% among 220,000; AID 1688; note: nearly all actives have a fitted effect of over 60% in size
#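 Aggregate formation scored by laser-scanning cytometer (488 excitation, 500–530 emission) in lysed PC12 cells expressing Q103-GFP after 100 nM tebufenozide induction; library tested in dose series, with ATPLite reagent added in the multiplex.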
# HTT cytoprotect: cytoprotection in Huntington HTT-Q103 PC12 cell model; PC12 HTT-Q103 induced, cytoprotection, ATP luminescence, 40 h; Potency, µM (series often up to 56.4 µM), usual class: activators; hit rate 0.14% among 230,000; AID 1471; note: nearly all actives have a fitted effect of over 45% in size
#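 Huntington model: PC12 line, ecdysone-inducible HTTQ103 exon1–GFP, tebufenozide 100 nM. Test articles in a dose series. Endpoint luminescence from cellular ATP.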
# Hits are given with their value; n = inactive; u = inconclusive; x = not tested or not shown; [ ] = remark or other dose. Calls come from the whole dose curve; as a rule, active = well fitted curve in the direction sought with a large enough effect; inconclusive = small, poorly fitted or top-dose-only effect, or another doubt; inactive = no such curve, though single readings can be large; an effect the other way counts as inactive or inconclusive.
SMILES,GLA inh pH 4.5,PKM2 act,GLA spleen mod,HTT aggregate,HTT cytoprotect
Cn1c(=O)c2c(nc(NCCc3ccccc3)n2CC(=O)NCCc2ccccc2)n(C)c1=O,n,n,n,n,n[10 µM]
CCn1cc(S(=O)(=O)c2ccc(C)cc2)[nH]c1=O,n,n,n,n,n
CCOc1ccc(N(CC(=O)OC)S(=O)(=O)c2ccc3c(c2)n(C)c(=O)c(=O)n3C)cc1,n,n,n,n,n
CCOC(=O)c1ccoc1CSCC(=O)N1CCN(S(=O)(=O)c2ccc(C)cc2)CC1,n,25µM,n,n,n
CC1CN2C(CCC(C)C2c2ccc(Br)cc2)C(=O)O1 (configuration not stated),x,x,n[17.5 µM],x,n[10 µM]
Oc1c(I)cc(Cl)c2cccnc12,n,n,n,10µM,n
COc1ccc(C(=O)Cn2nnc(-c3ccccc3NC(=O)C3CCCCC3)n2)cc1,n,n,n,13µM,n
CCC1C(C#N)=C(SCC(N)=O)NC2=C1C(=O)CC(C)(C)C2 (configuration not stated),n,n,n,n[9.22 µM],n[10 µM]
Cn1nc(C(F)(F)F)c(C#N)c1N1CCN(c2ccc(F)cc2)CC1,n,n,n,11.2µM,n
CCc1cccc(CC)c1NC(=S)NCCc1ccc(O)c(O)c1,n,22µM,n,n,u
COC(=O)[C@@H](NC(=O)c1cc(-c2ccccc2)nc2ccccc12)c1ccccc1,x,x,x,x,n[1.9 µM]
Cc1ccc2[nH]c3c(NCc4ccco4)ncnc3c2c1,n,n,n,11µM,n[0.074 µM]
O=C1OC2(c3ccc(O)cc3Oc3cc(O)ccc32)c2ccccc21,n,x,n,x,n
NS(=O)(=O)c1ccc(NC(=O)CSc2ccccn2)cc1,n,28.2µM,n,n,n
COc1ccc(COC(=O)N/C=C/c2ccco2)cc1,n,n,n,u,x
c1cncc(-c2nn3c(Cn4cnc5ccccc54)nnc3s2)c1,n,u,n,n,n[10 µM]
N#Cc1c(NC(=O)Cn2c(=O)oc3ccccc32)oc(-c2ccccc2)c1-c1ccccc1,n,n,n,20µM,n
CC(C)Cn1c(SCC(=O)N2CCc3ccccc3C2)nc2cc(Cl)ccc2c1=O,n,n,n,10µM,n[10 µM]
O=C1C2=CC[C@H]3C(=O)N(Cc4ccccc4)C(=O)[C@@H]3[C@@H]2[C@H](O)[C@@H]2O[C@H]12,x,x,n[17.5 µM],x,u
Cc1nn(-c2ccccc2)c(C)c1C(=O)OCC(=O)c1c(N)n(CC(C)C)c(=O)n(C)c1=O,n,n,n,5.01µM,n[10 µM]
CC(=O)NC(c1ccc(C)cc1)c1cc([N+](=O)[O-])c2cccnc2c1O (configuration not stated),n,n,n,u,n[10 µM]
CN(C)c1cc[n+](CC(=O)Nc2c(Cl)cc(Cl)cc2Cl)cc1,n,n,n,n[9.22 µM],n[10 µM]
COc1cc2ncnc(NCc3cccc(Cl)c3)c2cc1OC,n,n,n,14µM,n
COC(=O)N1CCC2(CC1)CN(C(=O)Nc1ccc(OC)cc1)C2,x,x,n,x,n
Cc1ccc(S(=O)(=O)NCCSc2nncn2C)cc1,x,n,x,x,x
SMILES,GLA inh pH 4.5,PKM2 act,GLA spleen mod,HTT aggregate,HTT cytoprotect
N#CC1=C(SCC(=O)c2ccccc2)NC2=C(C(=O)CCC2)C1c1ccco1 (configuration not stated),n,u,n,11.2µM,n
CNc1cc(-n2nc(C)cc2-c2ccccc2)ncn1,n,n,n,n,n
Cc1ccc(S(=O)(=O)/N=c2\sccn2C)cc1,n,18µM,n,n,n
COC(=O)C(Cc1ccccc1)NS(=O)(=O)c1cc(Br)ccc1Br (configuration not stated),x,x,n,x,x
CSCCOC(=O)c1[nH]c2c(c1C)C(=O)CC(c1ccco1)C2 (configuration not stated),n,22.4µM,n,n,n
CN(c1ccc(OCC(=O)OCC(=O)Nc2ccccc2)cc1)S(=O)(=O)c1cccs1,n,n,n,1.26µM,n[1.9 µM]
COC(=O)[C@@H]1C[C@H]1[C@@H](NC(=O)c1cnccn1)c1ccccc1,n,n,n,x,n
CN1CCc2nc(SCC(=O)Nc3cccc(F)c3)c(C#N)c(-c3cccs3)c2C1,u,18µM,n,n,n
CCOc1cc(/C=C(\C#N)C(N)=O)cc(CSc2ccccc2)c1O,x,x,n,x,x
